The campaign covered roughly 65,000 compounds. About 980 (1.5%) were called active.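 The calls were made as follows: active = activation above the mean of all tested compounds plus 3 SD (cut at about 49% in these data); inactive = the rest.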 Only a selection was taken, and actives are over-represented in it overall.
Target: Nuclear receptor ROR-alpha (Homo sapiens) (UniProt P35398)
Assay: activators of orphan receptor RORA, primary screen, cell-based, luminescence (AID 560);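 also: 0% = DMSO-treated RORA cells and 100% = added signal equal to DMSO minus mock-transfected cells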
Conditions: CHO-K1 Gal4-RORA LBD luciferase reporter, at 10 µM, stronger effect = higher value, percent increase over mock-subtracted basal signal

Chain of Nuclear receptor ROR-alpha (Homo sapiens) (P35398 whole entry, looked up): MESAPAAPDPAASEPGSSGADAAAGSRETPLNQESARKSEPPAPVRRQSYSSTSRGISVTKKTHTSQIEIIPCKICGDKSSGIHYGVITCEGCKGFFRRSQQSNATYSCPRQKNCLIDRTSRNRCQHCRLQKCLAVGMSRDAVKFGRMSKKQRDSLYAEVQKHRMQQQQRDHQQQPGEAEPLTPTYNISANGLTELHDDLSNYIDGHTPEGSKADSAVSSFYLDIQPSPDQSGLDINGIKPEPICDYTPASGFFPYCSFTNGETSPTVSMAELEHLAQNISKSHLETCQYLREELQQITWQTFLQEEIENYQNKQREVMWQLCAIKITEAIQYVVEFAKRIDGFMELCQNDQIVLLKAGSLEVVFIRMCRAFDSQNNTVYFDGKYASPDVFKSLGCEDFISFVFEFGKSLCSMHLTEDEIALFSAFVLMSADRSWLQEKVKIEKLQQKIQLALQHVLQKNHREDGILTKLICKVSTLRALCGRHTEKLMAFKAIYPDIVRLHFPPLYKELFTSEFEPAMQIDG

Row | SMILES | activation
1 | COc1ccc(CCNC(=O)CN2CCC(n3nnc4cc(F)ccc43)CC2)cc1OC | -11.2% (inactive)
2 | COc1ccccc1-c1cc(C(=O)N2CCCCC2)no1 | 56.5% (active)
3 | CC(=O)Oc1ccc(C(=O)Nc2nccs2)cc1 | 61% (active)
4 | O=C(CCCn1c(SCC(=O)c2ccc(F)cc2)nc2ccccc2c1=O)NCc1ccco1 | 40.5% (inactive)
5 | COCCNC(=O)CN1C(=O)CSc2ncccc21 | 18.9% (inactive)
6 | COc1ccc(-n2ncc3c(N4CCCc5ccccc54)ncnc32)cc1 | 50.2% (active)
7 | Cc1cc(O)ccc1-c1cnc2ccccc2n1 | 30.5% (inactive)
8 | CCNC(=O)CN(c1ccc(C)cc1)S(=O)(=O)c1ccc(SC)cc1 | -24% (inactive)
9 | Cn1c(=NC(=O)C2CC2)sc2cc(F)cc(F)c21 | 27.7% (inactive)
10 | COc1cc(-c2nc(-c3ccncc3)no2)cc(OC)c1OC | 5.3% (inactive)
11 | CC(NC(=O)COc1ccccc1)C(=O)NC1=NCCS1 (centres undefined) | -14.4% (inactive)
12 | Oc1ccc(-c2csc(Nc3cccnc3)n2)cc1 | 5.9% (inactive)
13 | Cc1ccc(-n2c(SCC(=O)Nc3ccc4c(c3)OCO4)nnc2-c2ccoc2C)cc1 | -1.7% (inactive)
14 | COc1ccc(-n2ncc3c(N4CCc5ccccc54)ncnc32)cc1 | 50.3% (active)
15 | CCOC(=O)c1c(C)[nH]c(C(=O)COc2ccc3c(c2)OCO3)c1C | 28.3% (inactive)
16 | O=C1CCCC2=C1C(c1cccs1)n1nc(SCc3ccccc3)nc1N2 (centres undefined) | -13.1% (inactive)
17 | N#Cc1nc(Cc2ccccc2)oc1NCCc1ccccc1 | 54.1% (active)
18 | Cc1cc(C)c2c(c1)cc(C)c1nnc(SCC(=O)Nc3cc(C)on3)n12 | 44.5% (inactive)
19 | COc1ccc(-c2nc(SCC(=O)N3CCOCC3)n[nH]2)cc1 | 8.1% (inactive)
20 | C#CCN1C(=O)C(O)(CC(=O)c2cc(OC)ccc2OC)c2ccccc21 (centres undefined) | -9.4% (inactive)
21 | COc1ccc(C(=O)Nc2nncs2)c(OC)c1 | 62.9% (active)
22 | O=C(Nc1ncccn1)c1cccs1 | -6.7% (inactive)
23 | c1ccc(Nc2nc(-c3ccncc3)cs2)nc1 | 50.9% (active)
24 | CCOC(=O)c1c(C)c(C(=O)NCCc2ccc(S(N)(=O)=O)cc2)c(C)n1CC | 17.3% (inactive)
25 | O=C(NCc1cn2ccsc2n1)Nc1ccc(Cl)cc1 | 10.4% (inactive)
26 | CC(C)C(=O)Nc1cccc(C(=O)Nc2ccc3c(c2)OCO3)c1 | 31.6% (inactive)

Row | SMILES | activation
27 | COc1ccccc1N1CCN(C(=O)c2cc(-c3ccc(Br)cc3)on2)CC1 | -2.4% (inactive)
28 | O=C(CN1C(=O)C2C3C=CC(C3)C2C1=O)NCCc1ccccc1Cl (centres undefined) | 0.8% (inactive)
29 | O=C(Cn1cc2c(n1)CCCCC2)NCCN1CCOCC1 | -13.6% (inactive)
30 | CC(=O)CSc1nnc(CSc2ncccn2)n1C1CCCCC1 | -9.7% (inactive)
31 | CCOc1cc(S(=O)(=O)NCc2ccc3c(c2)OCO3)ccc1F | -24.1% (inactive)
32 | O=C(Nc1cccc(Cl)c1)OCc1ccccn1 | 69.9% (active)
33 | CC1CCN(c2oc(-c3ccccc3F)nc2C#N)CC1 | 29% (inactive)
34 | CC(=O)c1c(N)n(C)c(=O)n(C)c1=O | -5.2% (inactive)
35 | O=C(CSc1nnc(-c2cnccn2)n1Cc1ccco1)c1ccc(Cl)c(Cl)c1 | 1.4% (inactive)
36 | O=C(Cn1nnc(-c2ccccc2)n1)NCc1ccccc1 | -3.8% (inactive)
37 | Cc1ccccc1-c1nnn(CC(=O)c2ccc(S(=O)(=O)N3CCCC3)cc2)n1 | -9.2% (inactive)
38 | CCN1C(=O)c2cccc3c(N)ccc1c23 | -26% (inactive)
39 | CCN1C(=O)/C(=C2/Sc3ccccc3N2CCCS(=O)(=O)O)SC1=S | -2.8% (inactive)
40 | O=C(Cc1nn[nH]n1)NCCC1=CCCCC1 | -13.7% (inactive)
41 | COc1ccc2oc(=O)c(C(=O)N3CCCc4ccccc43)cc2c1 | -10.5% (inactive)
42 | O=C(C1CCN(S(=O)(=O)Cc2ccccc2)CC1)N1CCCc2ccccc21 | 12.2% (inactive)
43 | c1ccc2[nH]c(-c3nc4ccccc4[nH]3)nc2c1 | 14.8% (inactive)
44 | Cc1ccc(OCC(=O)Nc2ccc(-c3nnc(-c4ccco4)o3)cc2)cc1 | 20.8% (inactive)
45 | COc1cc(N=Cc2c(O)[nH]c3ccccc23)cc(OC)c1OC | -15.8% (inactive)
46 | COc1ccc(CC(=O)Nc2ccc(-c3nnc(-c4ccccc4)o3)cc2)cc1 | 8.7% (inactive)
47 | c1ccc2c(NCC3CCCO3)nc(-c3ccncc3)nc2c1 (centres undefined) | -11.3% (inactive)
48 | COc1ccc(NC(=O)c2ccc(OC)cc2)cc1 | 25.7% (inactive)
49 | CN(C)CCSc1nc(N)c2c3c(sc2n1)COC(C)(C)C3 | 10.3% (inactive)
50 | N#Cc1nc(COc2ccc(-c3ccccc3)cc2)oc1NCc1cccnc1 | -0.3% (inactive)
51 | O=C(Nc1ccc(-c2nnc(-c3ccccc3)o2)cc1)c1ccc(Br)o1 | 9.1% (inactive)
52 | Cn1c(=O)n(CCc2ccccc2)c(=O)c2c1nc1n2CCCN1c1ccccc1 | 8.2% (inactive)

Row | SMILES | activation
53 | CC1CCc2sc3nc(N4CCN(CCO)CC4)n4ncnc4c3c2C1 (centres undefined) | 12.3% (inactive)
54 | CCS(=O)(=O)N1CCC(C(=O)N2CCN(c3ccccc3)CC2)CC1 | -6.6% (inactive)
55 | CCC(=O)Oc1cccc(C(=O)Nc2ccc(-c3nnc(-c4ccco4)o3)cc2)c1 | 112% (active)
56 | COC(=O)Cc1cc(=O)n(-c2nc3ccccc3s2)[nH]1 | -10.3% (inactive)
57 | Cc1cccc(-n2ncc3c(N4CCc5ccccc54)ncnc32)c1 | 2% (inactive)
58 | COc1ccc(OC)c2c1sc(=NC(=O)CN1C(=O)CCC1=O)n2C | -2.8% (inactive)
59 | CCOCCCNS(=O)(=O)Cc1ccccc1 | -16.2% (inactive)
60 | CC(=O)Nc1cccc(NC(=O)c2c(-c3ccccc3)noc2C)c1 | -6.7% (inactive)
61 | O=C(CS(=O)(=O)Cc1ccccc1)NCC1CCCO1 (centres undefined) | 11.4% (inactive)
62 | CCCn1c(=O)c(-c2ccccc2)c(O)c2ccccc21 | 5.6% (inactive)
63 | CCOc1ccc(-c2nnc(-c3ccco3)o2)cc1 | -31.6% (inactive)
64 | CC(C)c1ccc(NC(=O)NC2CCCCC2)cc1 | 85.1% (active)
65 | C#CC(C)(C)NC(=O)CSc1nc2c(c(=O)n(C)c(=O)n2C)n1CCCC | 5% (inactive)
66 | CCn1cc(NC(=O)Nc2ccc(OC)c(OC)c2)c(C(N)=O)n1 | 4.9% (inactive)
67 | Oc1ccc2nc(Cc3ccccc3)[nH]c2c1 | 2.5% (inactive)
68 | C[N+]1(CCNC(=O)/C=N/O)CCCCC1 | -28.3% (inactive)
69 | COc1cccc(C(=O)c2cc3ccc(O)cc3oc2=O)c1 | 0.2% (inactive)
70 | CCCCOc1ccc(NC(=O)CSCC(=O)OCC)cc1 | -11.3% (inactive)
71 | COc1ccc(-c2cc3ccc(OCc4nn[nH]n4)cc3oc2=O)cc1 | -23.3% (inactive)
72 | C=CCn1c(=S)[nH]c2nc3c(cc2c1=O)COC(C)(C)C3 | -9.2% (inactive)
73 | COCCCNC(=O)Cn1cc(C(=O)C2CC2)c2ccccc21 | 7.7% (inactive)
74 | CCC(CC)c1nnc(NS(=O)(=O)Cc2ccccc2)s1 | -5.9% (inactive)
75 | COc1ccc(N2C(=O)C3CCCN3C2c2cccc(OC)c2)cc1 (centres undefined) | -2.9% (inactive)
76 | COc1ccc(N2CCN(C(=O)CSc3ncnc4c3cnn4-c3ccc(OC)cc3)CC2)cc1 | -12.8% (inactive)
77 | O=C(C1CCCO1)N1CCC(c2nc3ccccc3[nH]2)CC1 (centres undefined) | -13.4% (inactive)
78 | CCN(C(=O)CSc1ncn[nH]1)c1cccc2ccccc12 | -6.5% (inactive)

Row | SMILES | activation
79 | O=C(Nc1ccccc1F)c1cc(S(=O)(=O)N2CCCCC2)cs1 | 0.6% (inactive)
80 | O=C1C(C=NCC2CCCO2)=C(O)c2ccccc21 (centres undefined) | 48.7% (active)
81 | CC(C)c1nc2oc3c(N4CCN(C)CC4)ncnc3c2c2c1CCC2 | 13.9% (inactive)
82 | CC(=O)OC(C(=O)NC1CCCCC1)c1ccccc1 (centres undefined) | -15.4% (inactive)
83 | Cc1ccc(C(=O)NC2CCN(C(=O)N3CCOCC3)CC2)cc1 | -4.3% (inactive)
84 | O=C(NC1=NCCS1)c1ccc(Cl)s1 | 80.1% (active)
85 | Cc1ccc2c(c1)N(C(=O)CCC(=O)N1CCc3ccccc3C1)CCO2 | 0.5% (inactive)
86 | O=C(O)C1OC(C(=O)O)C2C1C(F)(F)C2(F)F (centres undefined) | -1.8% (inactive)
87 | CC(C)(C)c1ccc(C(=O)CSc2ncn[nH]2)cc1 | 54.2% (active)
88 | Cc1cc(NC(=O)c2cnn3cccnc23)n(-c2ccccc2)n1 | 10% (inactive)
89 | Cc1cccc(NC(=O)c2ccc3ccccc3n2)n1 | 83% (active)
90 | N#CC(=C1SC=CS1)c1nc(-c2ccccc2)cs1 | 59.7% (active)
91 | O=C(c1cc(-c2cccs2)on1)N1CCCCC1 | 63.4% (active)
92 | Cc1ccc(S(=O)(=O)C2(S(=O)(=O)c3ccc(C)cc3)CCCC2)cc1 | 36.3% (inactive)
93 | CCC(=O)NC(=Nc1nc2ccccc2s1)NC(=O)CC | 48.7% (active)
94 | Cn1c(=NC(=O)c2ccco2)sc2cccc(F)c21 | 61.5% (active)
95 | CCN1C(=O)/C(=C\N2CCN(c3ccccc3)CC2)SC1=S | -18% (inactive)
96 | Fc1c(F)c(C(F)(F)F)c(F)c(F)c1N1CCN(c2ccc3nnc(C(F)(F)F)n3n2)CC1 | -6.8% (inactive)
97 | COc1ccc(-c2nc(-c3ccccc3)no2)c(OC)c1 | -78.4% (inactive)
98 | CC(C)C(c1nnnn1CCc1ccccc1)N1CCN(C(=O)c2ccco2)CC1 (centres undefined) | -9% (inactive)
99 | Cn1c(CNC(=O)C(C)(C)C)nc2ccccc21 | 13.9% (inactive)
100 | C=C(C)CSc1nc(N)c2c3c(sc2n1)CCC3 | 56.2% (active)
101 | Cn1c(=O)n(C)c2cc(C(=O)Nc3ccc4c(c3)OCO4)ccc21 | 19.1% (inactive)
102 | COCn1c(COc2ccccc2)nc2ccccc21 | 53.4% (active)
103 | O=C(CCn1c(=O)oc2ccccc21)Nc1ccon1 | 8.2% (inactive)
104 | Cc1cccc(-c2noc(-c3ccc(F)cc3)n2)c1 | 31% (inactive)
